Assay results as given in PubChem BioAssay (Tox21).
Values without a mark were called inactive. Where a call stands in place of a potency, no number is given. Active and inactive are the calls of the source. Unless noted, calls come from the whole dose curve; as a rule, active = well fitted curve in the direction sought with a large enough effect in the repeat runs; inconclusive = weak or mixed curves; inactive = no such curve, though single readings can be large; an effect the other way counts as inactive or inconclusive.

What was measured:
[1] = qHTS assay to identify small molecule antagonists of the thyroid receptor (TR) signaling pathway - cell viability counter screen (AID 743064); note: nearly all actives have a fitted effect of over 50% in size
Method in brief: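 Rat GH3 pituitary tumor cells stably expressing two TR response elements driving luciferase were plated, rested 4 h, then dosed with library compounds and T3 (1 nM final). After 23.5 h at 37 °C, CellTiter-Fluor was added for 30 min and fluorescence recorded.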

[2] = test system: thyroid hormone receptor (rat, GH3 cells); test: qHTS assay to identify small molecule agonists of the thyroid receptor (TR) signaling pathway (AID 743066; calls by dose curve)
[3] = biological target: Estrogen receptor (Homo sapiens) (UniProt P03372); test: qHTS assay to identify small molecule antagonists of the estrogen receptor alpha (ER-alpha) signaling pathway (AID 743069; active = well fitted curve in the direction sought with a large enough effect in the signal ratio in the repeat runs, not every such curve was filed as active; inconclusive = weak or mixed curves, or effect the other way; inactive = no such curve, though single readings can be large or run the other way; the % refers to the signal ratio)
Sequence of Estrogen receptor (Homo sapiens) (P03372 whole entry, looked up): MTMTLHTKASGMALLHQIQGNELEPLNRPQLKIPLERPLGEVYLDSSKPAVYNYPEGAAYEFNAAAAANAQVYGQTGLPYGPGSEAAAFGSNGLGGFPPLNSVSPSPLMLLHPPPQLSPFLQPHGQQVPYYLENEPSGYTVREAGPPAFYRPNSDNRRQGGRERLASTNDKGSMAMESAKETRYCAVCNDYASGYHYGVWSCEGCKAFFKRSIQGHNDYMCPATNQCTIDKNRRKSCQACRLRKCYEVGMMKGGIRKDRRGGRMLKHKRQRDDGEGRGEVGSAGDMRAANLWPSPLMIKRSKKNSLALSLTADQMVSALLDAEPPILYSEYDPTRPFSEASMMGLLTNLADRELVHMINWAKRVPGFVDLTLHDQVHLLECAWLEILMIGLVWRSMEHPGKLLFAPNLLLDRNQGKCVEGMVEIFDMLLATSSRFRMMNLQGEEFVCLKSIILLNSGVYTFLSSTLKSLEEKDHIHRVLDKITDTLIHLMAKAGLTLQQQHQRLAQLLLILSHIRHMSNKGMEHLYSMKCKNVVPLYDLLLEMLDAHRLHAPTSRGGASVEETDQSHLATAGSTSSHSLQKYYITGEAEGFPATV
Method in brief: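 Estradiol-stimulated ER-alpha-UAS-bla HEK293 cells, 18 hr compound exposure at 37C. LiveBLAzer B/G substrate, 2 hr RT, fluorescence read.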

[4] = qHTS assay to identify small molecule antagonists of the estrogen receptor alpha (ER-alpha) signaling pathway - cell viability counter screen (AID 743074; calls by dose curve;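 note: HEK293 cells carrying ER-alpha-UAS-bla reporter stimulated with 17beta-estradiol; nearly all actives have a fitted effect of over 45% in size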)
[5] = biological target: Estrogen receptor (Homo sapiens) (UniProt P03372); test: qHTS assay to identify small molecule agonists of the estrogen receptor alpha (ER-alpha) signaling pathway (AID 743075; calls by dose curve;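 note: HEK293 GripTite cells with ER-alpha and UAS-driven beta-lactamase reporter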; note: potency is the fitted concentration of half-maximal effect)
[6] = biological target: Estrogen receptor (Homo sapiens) (UniProt P03372); test: qHTS assay to identify small molecule agonists of the estrogen receptor alpha (ER-alpha) signaling pathway using the BG1 cell line (AID 743079); settings: BG1Luc4E2 cells, ERE-luciferase agonist, 22 h; note: nearly all actives have a fitted effect of over 20% in size; note: potency is the fitted concentration of half-maximal effect
[7] = qHTS assay to identify small molecule antagonists of the estrogen receptor alpha (ER-alpha) signaling pathway using the BG1 cell line - cell viability counter screen (AID 743081);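 note: compound given together with 17beta-estradiol as the ER stimulus; nearly all actives have a fitted effect of over 45% in size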
[8] = biological target: Aromatase (Homo sapiens) (UniProt P11511); test: qHTS assay to identify aromatase inhibitors (AID 743083); note: nearly all actives have a fitted effect of over 55% in size; note: potency is the fitted concentration of half-maximal effect
Sequence of Aromatase (Homo sapiens) (P11511 whole entry, looked up): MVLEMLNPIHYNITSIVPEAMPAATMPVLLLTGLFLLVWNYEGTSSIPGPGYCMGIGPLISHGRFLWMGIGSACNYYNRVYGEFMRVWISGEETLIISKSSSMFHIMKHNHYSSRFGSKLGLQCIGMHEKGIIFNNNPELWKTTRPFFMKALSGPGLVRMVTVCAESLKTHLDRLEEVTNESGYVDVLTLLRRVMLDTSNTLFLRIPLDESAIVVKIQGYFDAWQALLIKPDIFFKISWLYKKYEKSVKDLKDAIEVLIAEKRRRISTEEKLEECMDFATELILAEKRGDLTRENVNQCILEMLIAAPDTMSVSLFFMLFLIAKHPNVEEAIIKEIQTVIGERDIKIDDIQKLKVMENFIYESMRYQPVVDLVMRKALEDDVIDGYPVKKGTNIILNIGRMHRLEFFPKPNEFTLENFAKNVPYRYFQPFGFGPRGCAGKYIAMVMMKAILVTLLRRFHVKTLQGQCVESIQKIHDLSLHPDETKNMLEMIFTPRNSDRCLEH

[9] = qHTS assay to identify small molecule antagonists of the estrogen receptor alpha (ER-alpha) signaling pathway using the BG1 cell line (AID 743080; calls by dose curve;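 note: BG1 cells stimulated with 17beta-estradiol alongside compound; nearly all actives have a fitted effect of over 25% in size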)
Method in brief: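 Luminescence from a 4×ERE-luciferase reporter in BG1-Luc-4E2 cells served as read-out. Cells, pre-cultured 5 days in stripped-serum phenol-red-free medium, were exposed to compound with 17beta-estradiol co-stimulation for 21.5 h at 37 C.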

[10] = qHTS assay to identify small molecule antagonists of the thyroid receptor (TR) signaling pathway (AID 743065); note: nearly all actives have a fitted effect of over 55% in size
Method in brief: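 GH3.TRE-Luc rat pituitary cells carrying two TR response elements driving luciferase were plated for 4 h, given compound plus 1 nM T3 (final), and incubated 23.5 h at 37 C. ONE-Glo luminescence measured reporter inhibition; CellTiter-Fluor fluorescence tracked cytotoxicity.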

In the case of `Clc1ccc(C(Cl)(Cl)Cl)cn1`, the Potency [1] is reported as “inactive”, the Potency [2] is reported as “inactive” and the Potency [3] is reported as “inactive”. For the same compound, the Potency [4] was “inactive”, the Potency [5] was “inactive” and the activation ([6]; at 70.3 µM (top of the series)) was -9.37%. The Potency [7] was “inactive” and the Potency [8] was “inactive”.

With `Oc1ccc2c3c1O[C@H]1[C@@H](O)C=C[C@H]4[C@@H](C2)NCC[C@@]341` the Potency [1] was “inactive”, the Potency [2] was “inactive” and the Potency [4] was “inactive”. For the same compound, the Potency [8] was “inactive”.

In the case of `C=CCCC#N`, the Potency [1] is reported as “inactive”, the Potency [2] is reported as “inactive” and the Potency [3] is reported as “inactive”. For the same compound, the Potency [4] was “inactive”, the Potency [5] was “inactive” and the activation ([6]; at 70.3 µM (top of the series)) was -1.77%. For the same compound, the Potency [9] was “inactive”, the Potency [7] was “inactive” and the Potency [8] was “inactive”.

With `c1ccc2c(c1)CCNC2` the Potency [1] was “inactive”, the Potency [4] was “inactive” and the Potency [7] was “inactive”. For the same compound, the Potency [8] was “inactive”.

For `O=C(O)C(F)(F)C(F)(F)C(F)(F)C(F)(F)C(F)(F)C(F)(F)F`, the Potency [1] was “inactive”, the Potency [2] was “inactive” and the Potency [7] was “inactive”. For the same compound, the Potency [8] was “inactive”.

In the case of `CCc1cc(OC)c(C[C@H](C)N)cc1OC`, the Potency [2] is reported as “inactive”, the Potency [4] is reported as “inactive” and the Potency [8] is reported as “inactive”.

In the case of `COC1=CC(=O)O[C@@H](/C=C/c2ccccc2)C1`, the Potency [10] is reported as “inactive”, the Potency [2] is reported as “inactive” and the Potency [7] is reported as “inactive”. The Potency [8] was “inactive”.

In the case of `CC(C)(N)Cc1ccc(Cl)cc1`, the Potency [2] is reported as “inactive”, the Potency [3] is reported as “inactive” and the Potency [4] is reported as “inactive”. The Potency [5] was “inactive”, the activation ([6]; at 70.3 µM (top of the series)) was 0.193% and the Potency [9] was “inactive”. For the same compound, the Potency [7] was “inactive” and the Potency [8] was “inactive”.

With `C=C1CC[C@@]2(O)[C@H]3Cc4ccc(O)c5c4[C@@]2(CCN3CC2CC2)[C@H]1O5` the Potency [1] was “inactive”, the Potency [4] was “inactive” and the Potency [7] was “inactive”. For the same compound, the Potency [8] was “inactive”.

With `N#CN=C1SCCN1Cc1ccc(Cl)nc1` the Potency [10] was “inactive”, the Potency [2] was “inactive” and the Potency [3] was “inactive”. The Potency [5] was “inactive”, the activation ([6]; at 70.3 µM (top of the series)) was -2.73% and the Potency [9] was “inactive”. For the same compound, the Potency [7] was “inactive” and the Potency [8] was “inactive”.

In the case of `CON(C)C(=O)Nc1ccc(Br)c(Cl)c1`, the Potency [2] is reported as “inactive”, the Potency [4] is reported as “inactive” and the Potency [7] is reported as “inactive”. For the same compound, the Potency [8] was “inactive”.

In the case of `CN1C(=O)COc2c(C(=O)NC3CN4CCC3CC4)cc(Cl)cc21` (stereo not given), the Potency [2] is reported as “inactive”, the Potency [3] is reported as “inactive” and the Potency [4] is reported as “inactive”. The Potency [5] was “inactive”, the activation ([6]; at 70.3 µM (top of the series)) was 18.3% and the Potency [9] was “inactive”. For the same compound, the Potency [8] was “inactive”.

With `O=C(Cl)C(Cl)(Cl)Cl` the Potency [10] was “inactive”, the Potency [2] was “inactive” and the Potency [3] was “inactive”. The Potency [4] was “inactive”, the Potency [5] was “inactive” and the activation ([6]; at 95 µM (top of the series)) was 9.01%. The Potency [9] was “inactive”, the Potency [7] was “inactive” and the Potency [8] was “inactive”.

For `Cc1ccc2cc(C)ccc2c1`, the Potency [10] was “inactive”, the Potency [2] was “inactive” and the Potency [4] was “inactive”. The Potency [7] was “inactive” and the Potency [8] was “inactive”.

With `C#CCOC(=O)/C=C(C)/C=C/CC(C)CCCC(C)C` (stereo not given) the Potency [1] was “inactive”, the Potency [3] was “inactive” and the Potency [4] was “inactive”. For the same compound, the Potency [5] was “inactive”, the Potency [9] was “inactive” and the Potency [7] was “inactive”. The Potency [8] was “inactive”.

With `C=CC=O` the Potency [4] was “inactive”, the Potency [7] was “inactive” and the Potency [8] was “inactive”.

`Brc1c(Br)c(Br)c(Br)c(Br)c1Br` gave an activity, negative = inhibition [10] of 36% [at 8.44 µM], an activation [2] of -0.0085% [at 8.08 µM] and an activity, negative = inhibition [3] of -6.9% [at 6.71 µM]. It also gave an activity, negative = cytotoxicity [4] of -1.91% [at 6.72 µM], an activation [5] of 2.61% [at 6.71 µM] and an activation ([6]; at 8.47 µM (top of the series)) of 1.05%. It also gave an activity change, negative = inhibition [9] of 17.5% [at 8.47 µM], an activity change, negative = cytotoxicity [7] of 9.59% [at 8.47 µM] and an activity, negative = inhibition [8] of 14.6% [at 8.47 µM].

In the case of `CCC(C(N)=O)N1CCCC1=O` (stereo not given), the Potency [10] is reported as “inactive”, the Potency [2] is reported as “inactive” and the Potency [3] is reported as “inactive”. For the same compound, the Potency [4] was “inactive”, the Potency [5] was “inactive” and the Potency [6] was 21.1 µM (active). For the same compound, the Potency [9] was “inactive”, the Potency [7] was “inactive” and the Potency [8] was “inactive”.

For `CCNc1nc(Cl)nc(NC(C)(C)C)n1`, the Potency [2] was “inactive”, the Potency [3] was “inactive” and the Potency [4] was “inactive”. The Potency [5] was 61.6 µM [inconclusive] (active), the Potency [6] was 9.69 µM (active) and the Potency [9] was “inactive”. The Potency [7] was “inactive” and the Potency [8] was “inactive”.

In the case of `COc1ccc2c(C(=O)c3ccc(Cl)cc3)c(C)n(CC(=O)O)c2c1`, the Potency [10] is reported as “inactive”, the Potency [2] is reported as “inactive” and the Potency [4] is reported as “inactive”. The Potency [7] was “inactive” and the Potency [8] was “inactive”.

In the case of `C=C(Cl)CSC(=S)N(CC)CC`, the Potency [2] is reported as “inactive”, the Potency [4] is reported as “inactive” and the Potency [7] is reported as “inactive”. For the same compound, the Potency [8] was 26.6 µM (active).

In the case of `CC[C@H](O)C(C[C@H](C)N(C)C)(c1ccccc1)c1ccccc1`, the Potency [3] is reported as “inactive”, the Potency [4] is reported as “inactive” and the Potency [5] is reported as “inactive”. The activation ([6]; at 95 µM (top of the series)) was -12.1%, the Potency [9] was “inactive” and the Potency [7] was “inactive”. The Potency [8] was “inactive”.

In the case of `CC(Cc1ccccc1)NCCn1cnc2c1c(=O)n(C)c(=O)n2C` (stereo not given), the Potency [10] is reported as “inactive”, the Potency [2] is reported as “inactive” and the Potency [3] is reported as “inactive”. The Potency [5] was “inactive”, the activation ([6]; at 70.3 µM (top of the series)) was -17.2% and the Potency [7] was “inactive”. The Potency [8] was “inactive”.
